From PubChem
Rows were chosen to be rich in hits. Some 8.1% of all compounds tested hit in one or more screens of this group.
Gal4-VP16 FLuc – counter-screen for ROR gamma inhibitors: Gal4-VP16 reporter; Drosophila S2 Gal4-VP16 UAS-luciferase, luminescence, 20 h; Potency, µM (series often up to 53.6 µM), inactives show at the highest dose activity, negative = inhibition, actives largely listed as inhibitors; 310,000 tested, 3.5% active;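 note: Gal4-VP16 expression switched on by copper sulfate through the metallothionein promoter; % is set by controls: 0 for no effect and ±100 for the full control effect; nearly all actives have a fitted effect of over 50% in size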
Epigenetic reg – derepresses silenced GFP reporter in murine cells; murine LDR cells, GFP reporter derepression, 30 h; Potency, µM (top dose mostly 53.9 µM), without a hit: at the top dose GFP activation, usual class: activators; 280,000 tested, 0.2% active; AID 1865; note: % of control where 0% means no effect; nearly all actives have a fitted effect of over 60% in size
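Readout is the number of GFP-expressing murine LDR cells, counted by cytometry following washing. Cells were treated with compound for 30 h at 37 C; the stably integrated CMV-GFP locus is normally silent.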
Sfp inh – blocks B. subtilis Sfp PPTase activity | AID 1490 | Potency, µM, without a hit: largest response in the series, negative = inhibition, most hits filed as inhibitors | 310,000 tested, 3.5% active | Biochemical Sfp PPTase activity, qHTS;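 note: the enzyme is Sfp with the accession as filed and its product quenches rhodamine fluorescence; 0% = enzyme reaction without inhibitor and -100% = no enzyme wells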
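Reaction rates are the 30-min fluorescence difference (ex 525, em 598 nm) in wells containing 15 nM Sfp, 5 uM rhodamine-CoA and 12.5 uM BHQ-2-YbbR at pH 7.6 with 10 mM MgCl2.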
RORgamma inh – inhibitors of mouse ROR gamma transcriptional activity; AID 2551; Drosophila S2 Gal4-RORgamma UAS-luciferase reporter, 20 h; P51450; 310,000 tested, 5.4% active; Potency, µM (titrated, usually from 53.6 µM), for inactives: at the top dose activity change, negative = inhibition, most hits filed as inhibitors; note: % is set by controls: 0 for no effect and ±100 for the full control effect; nearly all actives have a fitted effect of over 60% in size
Target sequence (P51450 whole entry, looked up, the tested form may be a part): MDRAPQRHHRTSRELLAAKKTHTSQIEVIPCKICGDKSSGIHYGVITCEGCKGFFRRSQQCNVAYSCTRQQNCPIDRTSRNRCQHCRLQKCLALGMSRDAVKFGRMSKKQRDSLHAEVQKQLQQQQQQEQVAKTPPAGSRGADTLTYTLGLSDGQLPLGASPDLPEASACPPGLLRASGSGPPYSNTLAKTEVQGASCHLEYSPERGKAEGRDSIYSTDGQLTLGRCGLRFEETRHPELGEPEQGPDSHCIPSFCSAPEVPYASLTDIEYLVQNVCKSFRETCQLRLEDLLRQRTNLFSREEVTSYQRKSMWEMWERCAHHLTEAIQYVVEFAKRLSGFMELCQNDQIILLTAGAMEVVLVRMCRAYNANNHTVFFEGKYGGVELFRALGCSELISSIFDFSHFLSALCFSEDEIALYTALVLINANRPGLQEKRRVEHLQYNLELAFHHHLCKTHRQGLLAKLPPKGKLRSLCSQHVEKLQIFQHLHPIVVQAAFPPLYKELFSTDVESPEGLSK
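Schneider cells (Drosophila), stable Gal4 DBD–ROR gamma + UAS-luc; 1 hr cmpd preincubation; Cu2+ induction 700 uM final; 20 hr ambient; luminescence.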
ClpP mod – qHTS Assay for Activators of ClpP | ATP-dependent Clp protease proteolytic subunit (Bacillus subtilis (strain 168)), P80244 | purified B. subtilis ClpP, FRET peptide cleavage, 20 min | Potency, µM (highest dose often 57.5 µM), for inactives: at the highest dose activity change, negative = active | 340,000 tested, 1.9% active; active = well fitted falling curve with a large enough effect; inconclusive = small, poorly fitted or top-dose-only effect; inactive = no such curve, though single readings can be large or run the other way; note: the source files actives as falling curves though it sought activators and does not explain the sign; nearly all actives have a fitted effect of over 65% in size
Target sequence (P80244 whole entry, looked up): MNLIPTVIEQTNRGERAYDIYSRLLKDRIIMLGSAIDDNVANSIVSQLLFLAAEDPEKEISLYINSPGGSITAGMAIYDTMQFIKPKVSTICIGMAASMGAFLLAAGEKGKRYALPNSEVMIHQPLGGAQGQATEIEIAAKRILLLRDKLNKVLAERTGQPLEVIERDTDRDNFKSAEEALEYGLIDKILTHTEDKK
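Purified B. subtilis ClpP, 10 microg/mL final in Tris/HCl pH8 with KCl, BSA, glycerol and Tween-20, cleaved an Abz/nitrotyrosine-quenched decapeptide. Fluorescence (ex 320, em 430) was read at 0 and 20 min at room temperature. Delta was normalized to 5.8 microM ADEP and DMSO/no-enzyme controls.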
PINK1 modulator – modulators of PINK1 expression. 410,000 tested, 0.2% active. PINK1 immunofluorescence, high-content cytometry, 24 h. Potency, µM (highest dose often 76.6 µM), for inactives: at the top dose activation (PINK1 increase), usual class: activators. AID 624263; active = well fitted activation curve with a large enough effect; inconclusive = small, poorly fitted or top-dose-only effect; cell line not stated here; note: % of control where 0% means no effect; nearly all actives have a fitted effect of over 65% in size
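PINK1 protein, normally rapidly degraded, was detected by immunofluorescence after 24 hour compound treatment of a stable cell line. Titration data (5 concentrations) came from laser-scanning cytometry, with CCCP-treated wells as controls.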
Starred values were filed as active, the others as inactive; [ ] = dose if it differs, or a comment. Unless noted, calls come from the whole dose curve; as a rule, active = well fitted curve in the direction sought with a large enough effect; inconclusive = small, poorly fitted or top-dose-only effect, or another doubt; inactive = no such curve, though single readings can be large; an effect the other way counts as inactive or inconclusive. Potency is the fitted concentration of half-maximal effect.

Screening O=C(CSc1ccc(-c2ccco2)nn1)Nc1ccccc1F returned Gal4-VP16 FLuc 21.5%, Sfp inh 31.6µM*, RORgamma inh -5.5%, ClpP mod -11.3% and PINK1 modulator 0.8%.
For O=C(NCCCOc1cccc(CN2CCCCC2)c1)c1ccc(Cl)c(Cl)c1 the results were Gal4-VP16 FLuc -7.7%, Epigenetic reg -4.3%, Sfp inh -4.6%, RORgamma inh 1.3%, ClpP mod 15.8µM* and PINK1 modulator 8.6%.
Screening Cc1ccc(Cl)cc1N1CCN(C(=O)CCS(=O)(=O)c2cc(Br)cc3c2N(C(=O)C2CC2)CC3)CC1 returned Epigenetic reg -0.6%, ClpP mod 0.8% and PINK1 modulator 0.1%.
Screening O=C(Cn1c(-c2cccs2)cc2ccccc21)N1CCN(c2ccc(F)cc2)CC1 returned Epigenetic reg 2.5%, ClpP mod 35.5µM* and PINK1 modulator -0.9%.
Screening Cc1ccc(NC(=O)CN2C(=O)S/C(=C\c3ccc(-c4cccc(C(=O)O)c4C)o3)C2=O)cc1C returned Gal4-VP16 FLuc 2.7%, Epigenetic reg -3.9%, Sfp inh 44.7µM*, RORgamma inh -5.5% and PINK1 modulator 1.6%.
Screening CN1C(C(=O)Nc2ccccn2)C(=O)c2sc(Cl)cc2S1(=O)=O (stereo not drawn) returned Gal4-VP16 FLuc -5.0%, Sfp inh inconclusive and RORgamma inh 1.1%[10 µM].
Screening CCC(=O)C1=C(c2ccc(F)cc2)N(C(=O)CC)n2c(nnc2-c2ccc(OC)cc2)S1 returned Epigenetic reg 9.3%, ClpP mod 0.4% and PINK1 modulator 0.1%.
For CCN1CCN(c2cc3c(nn2)Oc2ccccc2N3C)CC1 the results were Gal4-VP16 FLuc -23.4%, Epigenetic reg 0.2%, Sfp inh 12.3%, RORgamma inh -39.7%, ClpP mod 28.2µM* and PINK1 modulator 0.1%.
COCCn1c(C)cc(C(=O)CSc2n[nH]c(N)n2)c1C was read as Gal4-VP16 FLuc -8.7%, Epigenetic reg -1.9%, Sfp inh 25.1µM*, RORgamma inh 35.9%, ClpP mod 2.0% and PINK1 modulator 0.8%.
CCOC(=O)CC(NC(=O)c1cc2cc(Cl)cc(Cl)c2oc1=O)c1cccc([N+](=O)[O-])c1 (stereo not drawn) was read as Gal4-VP16 FLuc 3.9%, Epigenetic reg -1.0%, Sfp inh 3.3%, RORgamma inh -13.1%, ClpP mod -12.8% and PINK1 modulator 4.3%.
C=CCn1c(SCC(=O)c2[nH]c(C)c(C(C)=O)c2C)nnc1-c1ccncc1 was read as Gal4-VP16 FLuc 7.4%, Epigenetic reg -1.0%, Sfp inh 20.3%, RORgamma inh 11.1%, ClpP mod 31.6µM* and PINK1 modulator -0.4%.
CSc1ccc(C(=S)N2CCN(C)CC2)cc1 was read as Gal4-VP16 FLuc 2.3%[0.365 µM], Epigenetic reg -2.2%, Sfp inh 6.31µM*, RORgamma inh -12.6% and ClpP mod 0.4%.
COc1ccc(Cn2nnnc2C(c2cc3ccc(OC)cc3[nH]c2=O)N2CCC(C)CC2)cc1 (stereo not drawn) was read as Gal4-VP16 FLuc 9.2%, Epigenetic reg -0.1%, Sfp inh 39.8µM*, RORgamma inh inconclusive, ClpP mod -19.1% and PINK1 modulator 2.1%.
NC(=O)c1sc2nc3c(cc2c1N)CCCCCC3 was read as Gal4-VP16 FLuc inconclusive, Epigenetic reg -0.8%, Sfp inh 31.6µM*, RORgamma inh 10.8% and PINK1 modulator -1.4%.
Screening CCc1nc(N2CCN(C(=O)c3ccccc3)CC2)c(C#N)c2c1COC(C)(C)C2 returned Gal4-VP16 FLuc 3.1%, Epigenetic reg inconclusive, Sfp inh -2.2%, RORgamma inh -0.9%, ClpP mod 25.1µM* and PINK1 modulator -1.3%.
`COc1cc(OC)c(NC(=O)Cn2cnc3nc4c(cc3c2=O)CCCC4)cc1Cl` gave Epigenetic reg -0.6%, ClpP mod -1.7% and PINK1 modulator 2.9%.
`COc1cc(NC(=O)c2cc(C(C)C)on2)c(OC)cc1Cl` gave Gal4-VP16 FLuc -0.8%, Epigenetic reg -0.9%, Sfp inh inconclusive, RORgamma inh 17.3%, ClpP mod -6.4% and PINK1 modulator -1.5%.
Screening O=C(Nc1ccc(OC(F)F)cc1)c1nc(SCc2ccccc2F)ncc1Cl returned ClpP mod -1.1% and PINK1 modulator 1.7%.
For CCC1CN(Cc2cn[nH]c2-c2ccccc2)Cc2cc(OC)ccc2O1 (stereo not drawn) the results were PINK1 modulator 1.2%.
Screening COc1ccc(C(=O)NCc2nnc(SCC(=O)Nc3cc(C)cc(C)c3)o2)cc1OC returned Gal4-VP16 FLuc -1.6%, Epigenetic reg 0.0%, Sfp inh 14.0%, RORgamma inh 10.5%, ClpP mod 1.1% and PINK1 modulator 0.0%.
For CCCCCOc1ccc(NC(=O)CCCC(=O)O)cc1 the results were Gal4-VP16 FLuc -29.3%, Epigenetic reg -0.9%, Sfp inh 18.6%, RORgamma inh 7.0%, ClpP mod -29.5% and PINK1 modulator 2.4%.
For CCOC(=O)c1c(NC(=O)c2ccccc2C)sc2c1CC(C)(C)OC2 the results were Gal4-VP16 FLuc -17.1%, Epigenetic reg 0.0%, Sfp inh 31.6µM*, RORgamma inh -2.7%, ClpP mod inconclusive and PINK1 modulator 6.7%.
O=C(c1cccn2c(=O)c3ccccc3nc12)N1CCN(Cc2ccc3c(c2)OCO3)CC1 was read as Gal4-VP16 FLuc 4.8%, Epigenetic reg -3.5%, Sfp inh -3.0%, RORgamma inh -18.2%, ClpP mod inconclusive and PINK1 modulator -3.8%[38.3 µM].
O=C(NCC(c1ccccc1)c1ccccc1)c1nn(-c2ccccc2Cl)nc1CO was read as Epigenetic reg 0.7%, ClpP mod -0.6% and PINK1 modulator 0.4%.
For Cn1c(SCC(=O)c2ccccc2F)nnc1C1CC1 the results were Gal4-VP16 FLuc 11.2µM*, Epigenetic reg -1.0%, Sfp inh 50.1µM*, RORgamma inh inconclusive, ClpP mod 0.3% and PINK1 modulator 3.1%.
`CCN(CC(=O)Nc1cccc(C(C)=O)c1)S(=O)(=O)c1ccc(OC)cc1` gave Gal4-VP16 FLuc 6.0%, Epigenetic reg 1.1%, Sfp inh 15.2%, RORgamma inh -28.6%, ClpP mod -3.3% and PINK1 modulator -0.8%.
